15 molecules from PubChem BioAssay AID651956 (Broad Institute, 2012) can be followed below.

Molecules are shown by their SMILES. Potency and affinity values are given separately. Inconclusive results are not listed. A call without a number means that no potency is given here. Active and inactive are the calls of the source.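 The calls were made as follows: active = in every test run, a fitted half-maximal concentration for signal decrease at or below twice the highest tested concentration; inconclusive = runs disagree, flat 30 to 70% decrease, or poor fit; inactive = the rest.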

A short description of the assay: miR-122 activators in hepatoma reporter cells, dose response, cell-based, Huh7 psiCHECK-miR122, Renilla luciferase, cherry-picked (AID 651956).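 Also: Renilla luciferase from a miR-122 sensor reporter so lower signal means miR-122 activation.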 The settings on record: 48 h; series mostly up to 35 µM.
On to `C/C=C/c1ccc([C@@H]2[C@@H](CN(C)C(=O)CC)N(C(=O)NC(C)C)[C@H]2CO)cc1`, for which the molecule was classed as inactive.
With `N#CCc1c(C#N)c(N)nc(N2CCN(S(=O)(=O)c3ccccc3)CC2)c1C#N` the entry was “inactive”; with `CCOc1ccc(C(CCc2ccccc2)NC(=O)c2ccccc2F)cc1OCC` (stereo not given), “inactive”.
With `C[C@@H]1CN([C@@H](C)CO)C(=O)c2cccc(NC(=O)c3ccc(-c4nccs4)cc3)c2O[C@H]1CN(C)Cc1ccc2c(c1)OCO2` the entry was “inactive”.
With `COc1cccc(-c2nn(-c3ccccc3)cc2CO)c1`, the call was inactive.
In the case of `C/C=C/c1ccc([C@H]2[C@@H](CO)N(C(=O)CC)[C@H]2CNC(=O)CC)cc1`, the result was inactive.
The value for `COC(=O)C[C@@H]1CC[C@@H]2[C@H](COc3ccc(NS(=O)(=O)c4ccc(F)cc4)cc3C(=O)N2C)O1` was “inactive”.
With `CCN(C[C@H]1N[C@H](CO)[C@H]1c1ccc(C2=CCCC2)cc1)C(=O)c1cccnc1` the entry was “inactive”; with `CC(=O)N1[C@H](CN(C(=O)c2ccc(F)cc2)C(C)C)[C@H](c2ccccc2)[C@@H]1CO`, “inactive”; with `COc1cccc(CNC(=O)C[C@H]2CC[C@@H]3[C@H](COc4ccc(NC(C)=O)cc4C(=O)N3C)O2)c1`, “inactive”.
With `COc1ccc(NS(=O)(=O)c2ccc(NC(=O)C(C)(C(F)(F)F)C(F)(F)F)cc2)nn1` the entry was “inactive”; with `CNc1nc(NCC2CCCCC2)c2sccc2n1`, “inactive”.
As to `CCOc1ccc(-c2nnc(SCC(=O)Nc3ccc4c(c3)c3ccccc3n4CC)n2N)cc1`, the result was inactive.
As for `O=C(Nc1ccc(Cl)c(C(F)(F)F)c1)c1ccco1`, the result was inactive.
With `CCCNC(=O)Nc1ccc2c(c1)C(=O)N(C)[C@@H]1CC[C@H](CC(=O)O)O[C@H]1CO2` the entry was “inactive”.
